Laboratory results published in PubChem BioAssay (Tox21).
Results filed as inconclusive are left out. Activity calls are given as the source filed them. Unless noted, the call rests on the fitted dose curve; in most records, active means well fitted curve in the direction sought with a large enough effect in the repeat runs; inconclusive means weak or mixed curves; inactive means no such curve, though single readings can be large; an effect the other way counts as inactive or inconclusive.

Columns and labels:
[1] = qHTS assay to identify small molecule antagonists of the glucocorticoid receptor (GR) signaling pathway - cell viability counter screen (AID 720693); conditions: GR-bla HeLa viability, CellTiter-Glo luminescence, 18 h, with 5 nM dexamethasone present; series mostly up to 58.5 µM; further: nearly all actives have a fitted effect of over 55% in size
[2] = qHTS assay for identifying genotoxic compounds that show differential cytotoxicity against isogenic chicken DT40 cell lines with known DNA damage response pathways - wild type cell line (AID 743012); conditions: DT40 wild type chicken cells viability, CellTiter-Glo, 40 h; series mostly up to 68.4 µM; further: nearly all actives have a fitted effect of over 60% in size; further: potency means the concentration at half of the fitted maximal effect
Method in brief: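 Using parental DT40 (300 cells/well), compounds delivered in DMSO incubate 40 h at 37 C/5% CO2. CellTiter-Glo reagent then stands 30 min at room temperature, and luminescence gives cell viability.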

[3] = qHTS assay for identifying genotoxic compounds that show differential cytotoxicity against isogenic chicken DT40 cell lines with known DNA damage response pathways - Rev3 mutant cell line (AID 743014); conditions: chicken DT40 Rev3-/- viability, CellTiter-Glo, 40 h; series mostly up to 68.4 µM; further: nearly all actives have a fitted effect of over 55% in size; further: potency means the concentration at half of the fitted maximal effect
[4] = qHTS assay for identifying genotoxic compounds that show differential cytotoxicity against isogenic chicken DT40 cell lines with known DNA damage response pathways - Rad54/Ku70 mutant cell line (AID 743015); conditions: DT40 Rad54/Ku70 mutant viability, CellTiter-Glo, 40 h; series mostly up to 66.8 µM; further: nearly all actives have a fitted effect of over 60% in size; further: potency means the concentration at half of the fitted maximal effect
[5] = qHTS assay to identify small molecule antagonists of the androgen receptor (AR) signaling pathway using the MDA cell line - cell viability counter screen (AID 743041; further: nearly all actives have a fitted effect of over 45% in size); conditions: MDA-kb2 viability, CellTiter-Fluor, 16 h, cells co-treated with R1881 androgen agonist; series mostly up to 70.3 µM
Method in brief: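 R1881-driven MDA-kb2 AR-luc cells, 3,000/well, were dosed with library compounds for 16 h; cell health came from CellTiter-Fluor fluorescence in the reporter wells.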

[6] = qHTS assay to identify small molecule antagonists of the androgen receptor (AR) signaling pathway - cell viability counter screen (AID 743033; further: nearly all actives have a fitted effect of over 45% in size); conditions: AR-bla HEK293 viability, CellTiter-Glo luminescence, 16 h; series mostly up to 58.5 µM
[7] = target: Androgen receptor (Homo sapiens) (UniProt P10275); experiment: qHTS assay to identify small molecule antagonists of the androgen receptor (AR) signaling pathway (AID 743035; active means well fitted inhibition curve with a large enough effect in the signal ratio in the repeat runs, not every such curve was filed as active; the % refers to the signal ratio); conditions: HEK293 AR-UAS-bla, R1881-stimulated, beta-lactamase FRET, 16 h; series mostly up to 58.5 µM
Method in brief: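 Using qHTS, AR-UAS-bla GripTite HEK293 cells received compound, then R1881, and were cultured 16 h at 37C/5% CO2 before a 2 h room-temperature LiveBLAzer B/G FRET substrate step and fluorescence measurement.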

[8] = target: Androgen receptor (Homo sapiens) (UniProt P10275); experiment: qHTS assay to identify small molecule agonists of the androgen receptor (AR) signaling pathway (AID 743036; active means well fitted activation curve with a large enough effect in the signal ratio in the repeat runs, with a control signal flat, not every such curve was filed as active; the % refers to the signal ratio); conditions: HEK293 AR-UAS-bla GripTite, beta-lactamase FRET ratio, 16 h; series mostly up to 62.4 µM
Method in brief: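 Fluorescence from a beta-lactamase FRET substrate served as read-out in AR-UAS-bla GripTite HEK293 cells. Cells were treated with DMSO-dissolved compounds for 16 h at 37C, then with LiveBLAzer B/G substrate for 2 h at room temperature.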

[9] = target: Androgen receptor (Homo sapiens) (UniProt P10275); experiment: qHTS assay to identify small molecule agonists of the androgen receptor (AR) signaling pathway using the MDA cell line (AID 743040; further: nearly all actives have a fitted effect of over 20% in size); conditions: MDA-kb2 AR-luc cells, MMTV luciferase, 16 h; series mostly up to 70.3 µM
Method in brief: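 After a 5 h incubation at 37C and 0% CO2, MDA-kb2 reporter cells were dosed with compounds in DMSO and kept 16 h under the same conditions. Luciferase activity was then read as luminescence with ONE-Glo.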

[10] = target: Androgen receptor (Homo sapiens) (UniProt P10275); experiment: qHTS assay to identify small molecule antagonists of the androgen receptor (AR) signaling pathway using the MDA cell line (AID 743042; further: nearly all actives have a fitted effect of over 55% in size); conditions: MDA-kb2 AR-luc, MMTV luciferase, R1881 antagonist, 16 h; series mostly up to 70.3 µM
Method in brief: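 Antagonist mode: compounds plus R1881 agonist added to MDA-kb2 AR-luc cells, incubated 16 h at 37C. Luciferase reporter luminescence quantified, with multiplexed CellTiter-Fluor readout for cell viability.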

Measured: Potency

Chain of Androgen receptor (Homo sapiens) (P10275 whole entry, looked up): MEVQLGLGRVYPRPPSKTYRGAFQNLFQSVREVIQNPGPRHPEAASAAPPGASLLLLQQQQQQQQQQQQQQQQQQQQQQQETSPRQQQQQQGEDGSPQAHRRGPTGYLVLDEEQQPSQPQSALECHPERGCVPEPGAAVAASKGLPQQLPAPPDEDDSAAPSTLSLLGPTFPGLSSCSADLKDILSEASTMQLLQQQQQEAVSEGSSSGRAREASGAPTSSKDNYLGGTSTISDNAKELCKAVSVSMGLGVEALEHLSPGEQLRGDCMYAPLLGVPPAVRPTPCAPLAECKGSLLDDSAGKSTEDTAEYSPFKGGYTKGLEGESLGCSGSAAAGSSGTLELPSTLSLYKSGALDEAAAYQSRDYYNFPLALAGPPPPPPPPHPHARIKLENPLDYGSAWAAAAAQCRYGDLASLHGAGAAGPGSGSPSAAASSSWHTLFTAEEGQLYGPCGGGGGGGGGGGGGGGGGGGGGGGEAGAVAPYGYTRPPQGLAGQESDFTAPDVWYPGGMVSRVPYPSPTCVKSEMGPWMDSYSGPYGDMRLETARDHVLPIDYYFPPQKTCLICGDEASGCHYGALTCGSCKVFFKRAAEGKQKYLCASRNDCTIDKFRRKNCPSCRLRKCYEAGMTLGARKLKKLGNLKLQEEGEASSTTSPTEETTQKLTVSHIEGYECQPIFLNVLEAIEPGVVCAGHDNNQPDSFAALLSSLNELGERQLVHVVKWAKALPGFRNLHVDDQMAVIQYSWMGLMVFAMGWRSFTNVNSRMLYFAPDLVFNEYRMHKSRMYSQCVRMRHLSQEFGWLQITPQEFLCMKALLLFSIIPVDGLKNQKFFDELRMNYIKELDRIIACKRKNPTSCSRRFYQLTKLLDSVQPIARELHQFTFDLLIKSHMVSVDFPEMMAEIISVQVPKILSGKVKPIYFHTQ

CC(C)(C)C(=O)C(Oc1ccc(Cl)cc1)n1ccnc1 (configuration not stated)
active: [2] 13.3 µM | [3] 26.6 µM | [4] 21.1 µM
inactive: [1] | [5]

CNC(=O)N(c1ccccc1)c1ccccc1
not listed: [3]
inactive: all other assays above

CC(=O)Oc1ccc(C(=C2CCCCC2)c2ccc(OC(C)=O)cc2)cc1
inactive: [1] | [2] | [4] | [6] | [5]

c1cc[c]([Bi]([c]2ccccc2)[c]2ccccc2)cc1
active: [2] 61.1 µM | [4] 61.1 µM
inactive: [1] | [6]

C[C@@H]1C[C@H]2[C@@H]3CCC4=CC(=O)C=C[C@]4(C)[C@@]3(F)[C@@H](O)C[C@]2(C)[C@@]1(O)C(=O)CO
active: [3] 0.553 µM | [4] 55.3 µM
inactive: [1] | [6] | [5]

COc1ccc(C(=O)c2cccc(O)c2)c(OC)c1
inactive: [1] | [2] | [3] | [6] | [9] | [10]

CCCCCCCC/C=C\CCCCCCCC(=O)OC(CO)CO
inactive: [1] | [2] | [6] | [5]

OC(CCCN1CCCCC1)(c1ccccc1)c1ccccc1
active: [2] 13.3 µM | [4] 29.8 µM
not listed: [3]
inactive: all other assays above
